Results from ChEMBL document CHEMBL1961873, “Compounds: GSK PKIS; Assays: Nanosyn kinase panel” (2012).

Columns and labels:
[1] = biological target: T1, Inhibitor of nuclear factor kappa-B kinase subunit epsilon (Homo sapiens) (UniProt Q14164); details: at 1 µM;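 also: reported values are averaged percent inhibition figures against human IKKε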
T1 sequence (whole entry): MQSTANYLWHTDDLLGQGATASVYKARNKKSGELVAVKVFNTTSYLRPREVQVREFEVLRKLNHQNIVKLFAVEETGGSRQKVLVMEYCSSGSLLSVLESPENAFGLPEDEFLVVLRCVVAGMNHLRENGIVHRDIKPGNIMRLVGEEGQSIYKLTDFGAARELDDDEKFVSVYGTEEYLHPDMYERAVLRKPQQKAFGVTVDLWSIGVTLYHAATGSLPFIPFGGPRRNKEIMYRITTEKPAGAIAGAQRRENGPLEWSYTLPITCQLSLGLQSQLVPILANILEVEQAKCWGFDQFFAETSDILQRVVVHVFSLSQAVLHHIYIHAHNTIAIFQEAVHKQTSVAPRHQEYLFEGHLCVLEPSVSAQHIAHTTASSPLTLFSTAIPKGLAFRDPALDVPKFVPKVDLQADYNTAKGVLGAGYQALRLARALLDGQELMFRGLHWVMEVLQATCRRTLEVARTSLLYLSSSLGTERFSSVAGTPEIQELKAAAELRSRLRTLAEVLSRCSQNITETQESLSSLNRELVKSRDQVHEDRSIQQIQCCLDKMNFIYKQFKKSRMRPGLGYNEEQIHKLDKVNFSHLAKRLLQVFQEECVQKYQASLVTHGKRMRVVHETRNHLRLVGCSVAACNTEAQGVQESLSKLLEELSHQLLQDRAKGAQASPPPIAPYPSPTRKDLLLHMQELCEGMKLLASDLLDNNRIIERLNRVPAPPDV

[2] = biological target: T2, Serine/threonine-protein kinase Nek1 (Homo sapiens) (UniProt Q96PY6); details: at 0.1 µM
T2 sequence (whole entry): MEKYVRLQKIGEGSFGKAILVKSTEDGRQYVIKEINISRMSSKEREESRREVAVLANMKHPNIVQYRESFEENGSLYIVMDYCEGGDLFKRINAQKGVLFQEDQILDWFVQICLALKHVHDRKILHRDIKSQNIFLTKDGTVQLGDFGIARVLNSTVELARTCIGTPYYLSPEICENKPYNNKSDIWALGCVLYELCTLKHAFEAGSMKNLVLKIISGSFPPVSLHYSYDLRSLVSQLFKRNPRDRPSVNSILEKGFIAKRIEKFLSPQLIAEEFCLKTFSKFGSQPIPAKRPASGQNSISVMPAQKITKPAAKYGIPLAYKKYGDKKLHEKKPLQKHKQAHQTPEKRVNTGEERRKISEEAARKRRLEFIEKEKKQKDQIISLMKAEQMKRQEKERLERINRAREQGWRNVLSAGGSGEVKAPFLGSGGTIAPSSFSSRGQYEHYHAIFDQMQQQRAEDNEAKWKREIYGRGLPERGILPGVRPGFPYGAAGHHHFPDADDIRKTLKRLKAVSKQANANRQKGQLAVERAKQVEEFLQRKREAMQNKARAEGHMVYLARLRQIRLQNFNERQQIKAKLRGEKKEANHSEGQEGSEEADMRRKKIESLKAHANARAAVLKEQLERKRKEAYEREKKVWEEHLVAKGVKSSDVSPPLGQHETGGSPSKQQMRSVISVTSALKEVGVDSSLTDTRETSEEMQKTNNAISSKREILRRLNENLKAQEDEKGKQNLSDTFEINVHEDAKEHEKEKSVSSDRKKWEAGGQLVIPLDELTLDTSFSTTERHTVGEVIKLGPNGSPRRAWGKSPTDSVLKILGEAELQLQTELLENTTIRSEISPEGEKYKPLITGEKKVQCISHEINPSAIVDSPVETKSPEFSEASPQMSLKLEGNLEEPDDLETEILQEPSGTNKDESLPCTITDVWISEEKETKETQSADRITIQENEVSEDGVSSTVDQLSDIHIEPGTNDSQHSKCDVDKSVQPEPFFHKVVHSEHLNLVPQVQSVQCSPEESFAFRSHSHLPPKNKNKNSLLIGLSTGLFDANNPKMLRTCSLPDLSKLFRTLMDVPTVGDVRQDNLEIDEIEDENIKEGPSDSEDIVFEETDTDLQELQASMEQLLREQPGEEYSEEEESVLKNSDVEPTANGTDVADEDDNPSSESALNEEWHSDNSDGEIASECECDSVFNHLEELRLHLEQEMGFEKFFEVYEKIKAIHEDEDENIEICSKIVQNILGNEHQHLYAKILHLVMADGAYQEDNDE

[3] = biological target: T2, Serine/threonine-protein kinase Nek1 (Homo sapiens); details: at 1 µM
[4] = biological target: T3, Serine/threonine-protein kinase Nek2 (Homo sapiens) (UniProt P51955); details: at 0.1 µM
T3 sequence (whole entry): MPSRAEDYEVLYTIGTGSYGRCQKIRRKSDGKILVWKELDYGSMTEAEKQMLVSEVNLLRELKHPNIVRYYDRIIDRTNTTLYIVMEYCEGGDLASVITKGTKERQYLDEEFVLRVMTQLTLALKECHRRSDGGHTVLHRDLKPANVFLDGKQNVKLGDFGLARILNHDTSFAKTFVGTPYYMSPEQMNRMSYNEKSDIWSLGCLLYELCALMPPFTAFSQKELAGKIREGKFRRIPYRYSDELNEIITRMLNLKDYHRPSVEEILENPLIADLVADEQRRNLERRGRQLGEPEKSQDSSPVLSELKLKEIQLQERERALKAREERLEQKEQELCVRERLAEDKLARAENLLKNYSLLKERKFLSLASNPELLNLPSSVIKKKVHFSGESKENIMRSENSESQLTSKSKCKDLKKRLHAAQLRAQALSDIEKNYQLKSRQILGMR

[5] = biological target: T3, Serine/threonine-protein kinase Nek2 (Homo sapiens); details: at 1 µM
[6] = biological target: Serine/threonine-protein kinase Nek6 (Homo sapiens) (UniProt Q9HC98); details: at 0.1 µM
Chain of Serine/threonine-protein kinase Nek6 (Homo sapiens) (Q9HC98 whole entry): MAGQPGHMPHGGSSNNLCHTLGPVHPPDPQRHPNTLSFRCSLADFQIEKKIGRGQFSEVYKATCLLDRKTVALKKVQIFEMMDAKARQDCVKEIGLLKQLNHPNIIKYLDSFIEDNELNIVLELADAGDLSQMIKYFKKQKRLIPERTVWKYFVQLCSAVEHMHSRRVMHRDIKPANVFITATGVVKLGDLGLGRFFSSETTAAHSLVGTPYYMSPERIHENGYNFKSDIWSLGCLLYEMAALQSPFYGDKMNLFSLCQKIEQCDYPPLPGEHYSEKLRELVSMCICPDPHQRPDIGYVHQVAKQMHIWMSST

[7] = biological target: Serine/threonine-protein kinase Nek6 (Homo sapiens) (UniProt Q9HC98); details: at 1 µM
[8] = biological target: Serine/threonine-protein kinase Nek7 (Homo sapiens) (UniProt Q8TDX7); details: at 0.1 µM
Chain of Serine/threonine-protein kinase Nek7 (Homo sapiens) (Q8TDX7 whole entry, looked up): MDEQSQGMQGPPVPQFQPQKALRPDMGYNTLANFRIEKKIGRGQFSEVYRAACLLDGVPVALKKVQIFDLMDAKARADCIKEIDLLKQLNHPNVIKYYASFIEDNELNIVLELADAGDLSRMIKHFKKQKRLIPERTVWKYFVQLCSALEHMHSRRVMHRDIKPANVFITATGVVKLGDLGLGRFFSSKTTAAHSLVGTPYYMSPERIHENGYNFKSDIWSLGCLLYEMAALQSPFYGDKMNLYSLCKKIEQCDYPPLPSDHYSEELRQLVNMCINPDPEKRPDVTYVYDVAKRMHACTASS

[9] = biological target: Serine/threonine-protein kinase Nek7 (Homo sapiens) (UniProt Q8TDX7); details: at 1 µM
[10] = biological target: T4, Serine/threonine-protein kinase Nek9 (Homo sapiens) (UniProt Q8TD19); details: at 0.1 µM
T4 sequence (whole entry): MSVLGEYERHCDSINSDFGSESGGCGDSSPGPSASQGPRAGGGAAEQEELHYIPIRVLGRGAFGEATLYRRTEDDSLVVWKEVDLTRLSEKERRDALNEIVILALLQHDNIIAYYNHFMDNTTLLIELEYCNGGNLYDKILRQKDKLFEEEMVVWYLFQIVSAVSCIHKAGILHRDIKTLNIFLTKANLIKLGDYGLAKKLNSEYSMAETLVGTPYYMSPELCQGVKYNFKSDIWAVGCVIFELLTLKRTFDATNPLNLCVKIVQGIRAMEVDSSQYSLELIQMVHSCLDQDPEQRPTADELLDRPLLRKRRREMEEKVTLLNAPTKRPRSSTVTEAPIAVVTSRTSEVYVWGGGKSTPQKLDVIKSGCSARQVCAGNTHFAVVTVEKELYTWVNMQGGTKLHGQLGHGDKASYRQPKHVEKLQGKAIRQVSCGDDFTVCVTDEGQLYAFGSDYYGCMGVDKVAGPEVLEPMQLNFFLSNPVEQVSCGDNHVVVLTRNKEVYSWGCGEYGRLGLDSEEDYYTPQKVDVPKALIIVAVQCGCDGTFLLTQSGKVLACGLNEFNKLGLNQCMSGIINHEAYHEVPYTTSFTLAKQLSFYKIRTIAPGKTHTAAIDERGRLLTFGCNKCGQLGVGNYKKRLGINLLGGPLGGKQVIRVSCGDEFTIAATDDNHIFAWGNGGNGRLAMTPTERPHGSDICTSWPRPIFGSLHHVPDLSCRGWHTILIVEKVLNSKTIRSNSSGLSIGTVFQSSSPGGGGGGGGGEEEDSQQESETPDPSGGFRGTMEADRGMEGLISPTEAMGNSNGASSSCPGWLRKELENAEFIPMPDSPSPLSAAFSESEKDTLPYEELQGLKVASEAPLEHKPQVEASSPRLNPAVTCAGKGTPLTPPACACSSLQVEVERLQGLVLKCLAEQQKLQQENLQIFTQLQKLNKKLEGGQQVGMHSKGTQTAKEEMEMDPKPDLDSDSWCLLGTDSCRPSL

[11] = biological target: T4, Serine/threonine-protein kinase Nek9 (Homo sapiens); details: at 1 µM
[12] = biological target: Serine/threonine-protein kinase PLK1 (Homo sapiens) (UniProt P53350); details: at 0.1 µM
Chain of Serine/threonine-protein kinase PLK1 (Homo sapiens) (P53350 whole entry): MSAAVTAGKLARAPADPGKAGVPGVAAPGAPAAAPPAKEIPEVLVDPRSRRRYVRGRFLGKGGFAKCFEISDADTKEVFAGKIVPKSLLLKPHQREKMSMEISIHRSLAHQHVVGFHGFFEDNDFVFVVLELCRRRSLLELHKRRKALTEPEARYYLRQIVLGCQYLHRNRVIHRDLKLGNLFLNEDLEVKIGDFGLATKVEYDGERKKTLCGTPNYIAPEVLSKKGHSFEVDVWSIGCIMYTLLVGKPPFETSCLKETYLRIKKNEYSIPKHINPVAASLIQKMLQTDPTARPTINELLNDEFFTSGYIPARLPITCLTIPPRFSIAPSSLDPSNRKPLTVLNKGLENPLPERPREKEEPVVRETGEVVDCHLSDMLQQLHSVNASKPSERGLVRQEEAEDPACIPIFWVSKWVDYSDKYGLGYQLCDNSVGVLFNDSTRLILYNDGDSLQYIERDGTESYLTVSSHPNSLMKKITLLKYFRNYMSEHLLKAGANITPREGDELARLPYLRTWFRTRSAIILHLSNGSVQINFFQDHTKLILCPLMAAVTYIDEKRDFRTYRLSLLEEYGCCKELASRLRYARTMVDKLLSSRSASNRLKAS

[13] = biological target: Serine/threonine-protein kinase PLK1 (Homo sapiens) (UniProt P53350); details: at 1 µM
[14] = biological target: T5, Dual specificity protein kinase TTK (Homo sapiens) (UniProt P33981); details: at 0.1 µM
T5 sequence (whole entry): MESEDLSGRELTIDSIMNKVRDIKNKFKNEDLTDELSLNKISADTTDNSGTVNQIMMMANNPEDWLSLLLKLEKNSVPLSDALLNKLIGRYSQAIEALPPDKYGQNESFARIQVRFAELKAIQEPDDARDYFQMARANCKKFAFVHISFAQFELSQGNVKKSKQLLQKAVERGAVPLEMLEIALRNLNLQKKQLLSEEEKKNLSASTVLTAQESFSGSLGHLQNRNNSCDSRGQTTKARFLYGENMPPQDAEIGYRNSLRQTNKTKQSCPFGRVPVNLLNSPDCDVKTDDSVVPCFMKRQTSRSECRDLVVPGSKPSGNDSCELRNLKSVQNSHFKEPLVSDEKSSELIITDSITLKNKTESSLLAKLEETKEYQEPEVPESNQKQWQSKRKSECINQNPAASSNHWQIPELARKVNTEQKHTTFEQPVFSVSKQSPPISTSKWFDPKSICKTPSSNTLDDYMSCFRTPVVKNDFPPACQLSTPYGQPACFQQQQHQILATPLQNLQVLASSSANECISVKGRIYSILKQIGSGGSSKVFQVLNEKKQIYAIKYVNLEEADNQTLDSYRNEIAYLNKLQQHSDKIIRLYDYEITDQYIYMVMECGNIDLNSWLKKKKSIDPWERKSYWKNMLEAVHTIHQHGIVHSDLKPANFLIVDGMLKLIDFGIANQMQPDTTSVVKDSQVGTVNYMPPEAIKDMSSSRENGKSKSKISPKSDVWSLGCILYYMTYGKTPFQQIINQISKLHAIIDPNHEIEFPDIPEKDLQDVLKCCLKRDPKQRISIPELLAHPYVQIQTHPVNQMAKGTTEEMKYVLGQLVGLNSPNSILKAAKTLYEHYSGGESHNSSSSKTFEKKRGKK

[15] = system: T6, Receptor-type tyrosine-protein kinase FLT3 (Homo sapiens), P36888 [D835Y]; details: at 1 µM
T6 sequence (whole entry): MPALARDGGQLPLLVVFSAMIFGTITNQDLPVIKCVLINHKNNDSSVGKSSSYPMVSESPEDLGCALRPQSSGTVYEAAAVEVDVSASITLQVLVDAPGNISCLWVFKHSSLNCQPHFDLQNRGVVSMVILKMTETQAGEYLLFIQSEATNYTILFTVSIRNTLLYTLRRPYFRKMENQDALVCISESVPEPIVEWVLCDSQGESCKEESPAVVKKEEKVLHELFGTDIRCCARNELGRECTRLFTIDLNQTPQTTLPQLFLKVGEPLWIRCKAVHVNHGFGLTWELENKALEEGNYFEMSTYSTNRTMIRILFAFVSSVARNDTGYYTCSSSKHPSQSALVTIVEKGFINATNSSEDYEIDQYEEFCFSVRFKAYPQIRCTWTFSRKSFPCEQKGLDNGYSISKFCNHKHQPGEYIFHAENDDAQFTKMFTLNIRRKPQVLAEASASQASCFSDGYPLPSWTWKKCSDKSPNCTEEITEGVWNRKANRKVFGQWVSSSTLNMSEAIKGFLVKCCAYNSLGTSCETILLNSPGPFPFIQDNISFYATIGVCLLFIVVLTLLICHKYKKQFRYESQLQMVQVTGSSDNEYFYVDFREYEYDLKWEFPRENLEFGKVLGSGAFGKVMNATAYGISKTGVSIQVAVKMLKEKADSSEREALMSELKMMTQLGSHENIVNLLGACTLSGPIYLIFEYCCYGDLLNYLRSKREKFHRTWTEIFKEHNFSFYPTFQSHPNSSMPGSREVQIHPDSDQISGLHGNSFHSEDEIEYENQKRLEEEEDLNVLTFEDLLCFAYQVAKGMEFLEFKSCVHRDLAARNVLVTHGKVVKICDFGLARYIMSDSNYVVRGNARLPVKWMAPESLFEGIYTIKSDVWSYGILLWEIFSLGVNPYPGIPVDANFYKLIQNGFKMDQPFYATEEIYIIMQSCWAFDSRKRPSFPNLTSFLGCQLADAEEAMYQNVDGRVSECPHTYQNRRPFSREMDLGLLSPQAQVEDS

[16] = biological target: Vascular endothelial growth factor receptor 3 (Homo sapiens) (UniProt P35916); details: at 0.1 µM
Chain of Vascular endothelial growth factor receptor 3 (Homo sapiens) (P35916 whole entry): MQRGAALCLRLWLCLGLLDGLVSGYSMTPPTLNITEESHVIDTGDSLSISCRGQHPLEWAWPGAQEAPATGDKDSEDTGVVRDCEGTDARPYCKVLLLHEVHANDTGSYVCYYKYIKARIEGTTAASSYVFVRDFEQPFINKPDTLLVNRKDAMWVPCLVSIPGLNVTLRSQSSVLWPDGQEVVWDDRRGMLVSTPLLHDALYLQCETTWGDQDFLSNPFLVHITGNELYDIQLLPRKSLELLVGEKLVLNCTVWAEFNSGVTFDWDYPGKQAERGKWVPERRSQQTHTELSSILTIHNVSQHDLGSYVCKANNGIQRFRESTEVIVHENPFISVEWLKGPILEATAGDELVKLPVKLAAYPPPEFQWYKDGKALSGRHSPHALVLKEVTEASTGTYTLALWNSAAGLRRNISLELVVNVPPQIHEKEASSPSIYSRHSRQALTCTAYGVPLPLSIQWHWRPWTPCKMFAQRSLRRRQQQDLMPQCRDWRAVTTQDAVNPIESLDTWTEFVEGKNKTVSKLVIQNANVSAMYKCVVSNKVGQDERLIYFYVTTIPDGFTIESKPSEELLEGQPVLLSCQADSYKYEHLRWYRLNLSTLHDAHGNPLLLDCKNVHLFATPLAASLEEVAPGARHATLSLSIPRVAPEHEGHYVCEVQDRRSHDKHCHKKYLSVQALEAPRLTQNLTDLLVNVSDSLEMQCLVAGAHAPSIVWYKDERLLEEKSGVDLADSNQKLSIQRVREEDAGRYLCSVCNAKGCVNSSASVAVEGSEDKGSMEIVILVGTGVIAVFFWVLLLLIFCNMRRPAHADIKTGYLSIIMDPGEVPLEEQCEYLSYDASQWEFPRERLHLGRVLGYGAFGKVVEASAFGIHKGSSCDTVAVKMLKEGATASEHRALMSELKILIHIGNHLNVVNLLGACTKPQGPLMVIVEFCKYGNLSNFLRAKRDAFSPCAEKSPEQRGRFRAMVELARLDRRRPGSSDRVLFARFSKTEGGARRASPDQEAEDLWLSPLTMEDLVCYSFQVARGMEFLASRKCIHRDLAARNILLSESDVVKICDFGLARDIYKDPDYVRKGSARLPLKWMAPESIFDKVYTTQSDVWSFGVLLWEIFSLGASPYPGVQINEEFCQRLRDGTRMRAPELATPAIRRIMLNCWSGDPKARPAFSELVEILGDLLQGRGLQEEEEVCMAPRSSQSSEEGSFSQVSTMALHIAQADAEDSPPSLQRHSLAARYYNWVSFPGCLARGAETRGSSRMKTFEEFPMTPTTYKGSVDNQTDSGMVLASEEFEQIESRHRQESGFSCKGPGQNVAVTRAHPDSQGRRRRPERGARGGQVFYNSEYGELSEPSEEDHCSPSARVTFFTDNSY

[17] = biological target: Vascular endothelial growth factor receptor 3 (Homo sapiens) (UniProt P35916); details: at 1 µM
[18] = biological target: Macrophage colony-stimulating factor 1 receptor (Homo sapiens) (UniProt P07333); details: at 0.1 µM
Chain of Macrophage colony-stimulating factor 1 receptor (Homo sapiens) (P07333 whole entry): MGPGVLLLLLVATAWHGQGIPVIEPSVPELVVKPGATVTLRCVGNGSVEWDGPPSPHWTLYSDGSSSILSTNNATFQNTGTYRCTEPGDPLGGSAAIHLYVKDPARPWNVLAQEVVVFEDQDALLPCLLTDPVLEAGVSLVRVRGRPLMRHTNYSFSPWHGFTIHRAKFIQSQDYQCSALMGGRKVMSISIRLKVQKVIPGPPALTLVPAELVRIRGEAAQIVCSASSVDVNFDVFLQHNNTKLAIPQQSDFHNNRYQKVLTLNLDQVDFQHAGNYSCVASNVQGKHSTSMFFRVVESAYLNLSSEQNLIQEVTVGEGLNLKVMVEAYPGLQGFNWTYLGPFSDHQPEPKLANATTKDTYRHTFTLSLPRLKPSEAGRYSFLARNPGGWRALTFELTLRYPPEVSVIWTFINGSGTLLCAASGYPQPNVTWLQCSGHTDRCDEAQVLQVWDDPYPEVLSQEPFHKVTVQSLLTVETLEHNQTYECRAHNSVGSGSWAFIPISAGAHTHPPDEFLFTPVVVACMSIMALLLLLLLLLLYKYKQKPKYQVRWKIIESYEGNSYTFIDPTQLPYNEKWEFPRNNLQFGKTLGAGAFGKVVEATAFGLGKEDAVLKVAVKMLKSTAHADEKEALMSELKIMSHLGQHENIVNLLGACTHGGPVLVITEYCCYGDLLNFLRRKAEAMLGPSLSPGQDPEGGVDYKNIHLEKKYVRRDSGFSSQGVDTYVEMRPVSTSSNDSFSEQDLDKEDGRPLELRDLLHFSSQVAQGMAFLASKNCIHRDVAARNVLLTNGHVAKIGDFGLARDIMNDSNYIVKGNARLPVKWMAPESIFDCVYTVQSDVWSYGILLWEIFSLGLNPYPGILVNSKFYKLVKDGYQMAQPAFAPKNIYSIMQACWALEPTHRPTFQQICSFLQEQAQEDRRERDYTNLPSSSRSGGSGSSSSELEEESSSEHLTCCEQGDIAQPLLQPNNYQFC

[19] = biological target: Macrophage colony-stimulating factor 1 receptor (Homo sapiens) (UniProt P07333); details: at 1 µM
[20] = biological target: Tyrosine-protein kinase Fyn (Homo sapiens) (UniProt P06241); details: at 0.1 µM
Chain of Tyrosine-protein kinase Fyn (Homo sapiens) (P06241 2-537 limits assumed): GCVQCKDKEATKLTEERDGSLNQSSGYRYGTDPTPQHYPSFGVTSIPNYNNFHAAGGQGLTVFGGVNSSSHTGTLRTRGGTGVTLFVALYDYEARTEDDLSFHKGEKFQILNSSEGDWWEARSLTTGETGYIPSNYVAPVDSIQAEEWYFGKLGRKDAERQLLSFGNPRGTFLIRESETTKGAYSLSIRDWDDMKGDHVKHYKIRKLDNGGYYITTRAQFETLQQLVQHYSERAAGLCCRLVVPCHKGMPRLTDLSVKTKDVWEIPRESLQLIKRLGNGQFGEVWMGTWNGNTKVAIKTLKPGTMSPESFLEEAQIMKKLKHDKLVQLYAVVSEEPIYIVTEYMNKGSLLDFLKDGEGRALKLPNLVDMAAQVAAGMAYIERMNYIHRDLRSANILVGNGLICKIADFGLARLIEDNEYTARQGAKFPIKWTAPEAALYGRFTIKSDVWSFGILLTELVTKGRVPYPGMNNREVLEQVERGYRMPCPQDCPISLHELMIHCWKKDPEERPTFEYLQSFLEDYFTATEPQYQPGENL

Structure (SMILES) | inhibition [1] [%] | inhibition [2] [%] | inhibition [3] [%] | inhibition [4] [%] | inhibition [5] [%] | inhibition [6] [%] | inhibition [7] [%] | inhibition [8] [%] | inhibition [9] [%] | inhibition [10] [%] | inhibition [11] [%] | inhibition [12] [%] | inhibition [13] [%] | inhibition [14] [%] | inhibition [15] [%] | inhibition [16] [%] | inhibition [17] [%] | inhibition [18] [%] | inhibition [19] [%] | inhibition [20] [%]
CC1=C(C(=O)Nc2ccc3[nH]nc(C)c3c2)C(c2ccc(C(F)(F)F)cc2)CC(=O)N1 (stereo not given) | 2.46 | 1.56 | 2.57 | 3.16 | 3.29 | 1.24 | -1.35 | 3.34 | 2.74 | 1.92 | -5.55 | 3.32 | 0.85 | 4.14 | 5.4 | 5.85 | 2.72 | 1.56 | 2.04 | 2.88
Cc1ccc(-c2cc3c(NC(=O)C4CC4)ncnc3o2)cc1 | 6.07 | 1.85 | 3.91 | 4.58 | 4.89 | 3.4 | 0.29 | 3.17 | 3.35 | 3.07 | 4.87 | 3.28 | 2.79 | 6.01 | 3.4 | 3.84 | 9.25 | 20.6 | 66.9 | 6.5
Cc1cc(O)cc(C)c1/C=C/c1cncc(C(=O)OC(C)(C)C)c1 | 91.7 | 2.47 | 4.15 | 3.29 | 2.53 | 1.87 | 2.59 | -2.32 | 3.53 | 8.55 | 2.6 | 0.53 | 2.82 | 6.3 | 2.14 | 1.44 | 1.34 | 7.66 | 38.6 | 8.16
